Assay results taken from PubChem BioAssay.
“And” between values parts separate entries of the source, which are not always exact repeats. Identical values can stand only once. The source made the active and inactive calls.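 The calls were made as follows, unless noted: active = compounds whose cell count with miR-34 switched on is under 0.7 times the count with it off; inactive = the rest.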

Key:
[1] = tested on: Aerobactin synthetase IucA (Klebsiella pneumoniae); experiment: IucA aerobactin synthetase inhibitors, biochemical, Tocris library, absorbance (AID 1345561; call rule not given here;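 also: 100% = enzyme without compound and 0% = no enzyme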); conditions: purified IucA enzyme assay, absorbance (OD) read-out; stronger effect = lower value;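 tested at 8 µM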
[2] = sensitizers of A549 cells to miR-34 induction, primary screen, imaging, A549 dox-inducible miR-34, nuclei and caspase counts (AID 1347080); conditions: A549 miR-34 inducible, Hoechst nuclei count, 48 h
[3] = viability rescue of complex I mutant cybrids, primary screen, cell-based, galactose medium, ATP luminescence (AID 1645843;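 active = z-score of at least 1.8 in each of two replicates, scored against plate mean and spread of sample wells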;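 also: positive z means more ATP and so rescue of galactose-driven cybrid death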); conditions: complex I mutant cybrid cells, 72 h, stronger effect = higher value
[4] = stronger effect = lower value, cell number ratio, induced over uninduced
[5] = measured here: relative caspase fold change +Dox/-Dox
[6] = measured here: total cells with miR-34 induction, stronger effect = lower value
[7] = measured here: total cells without miR-34 induction

Structure (SMILES) | remaining activity [1] | fold change [2, 4] | fold change [2, 5] | cell count [2, 6] | cell count [2, 7] | z-score [3]
CC1=C(/C=C/C(=C/C=C/C(C)=C/C(=O)O)c2ccc(C)cc2)C(C)(C)CCC1 | 105% (inactive) | 0.936 (inactive) | 1.77 | 6950 | 7420 | 0.99 (inactive)
CCCCn1c(=O)c2[nH]c(C34CC5CC(CC3C5)C4)nc2n(CCCO)c1=O | 106% (inactive) | 1.02 (inactive) | 1.81 | 5180 | 5060 | 0.41 (inactive)
O=C(NCCCN1CCC2(CC1)OCc1ccccc12)[C@H]1CCCN1Cc1ccccc1 | 123% (inactive) | 0.953 (inactive) | 1.86 | 7790 | 8180 | -0.88 (inactive)
Cc1cc(C)cc(C(=O)N(C)[C@H](Cc2ccc(-c3ccccc3)cc2)C(=O)N[C@@H](Cc2c[nH]c3ccccc23)C(=O)O)c1 | 125% (inactive) | 0.884 (inactive) | 0.967 | 8970 | 10100 | 7.92 (active)
BrC1C(Br)C(Br)C(Br)C(Br)C1Br (stereo unspecified) | 107% (inactive) | 1.04 (inactive) | 1.17 | 7970 | 7680 | -0.62 (inactive)
CCn1c(=O)n(C2=C(CO)CN(CC3CCCCCCC3)CC2)c2ccccc21 | 102% (inactive) | 0.951 (inactive) | 1.46 | 7150 | 7510 | -0.665 (inactive)
COc1cc2c(cc1OC)-c1cc3nc4ccccc4nc3n1C(C)(C)C2 | 119% (inactive) | 1.11 (inactive) | 0.782 | 4000 | 3590 | -0.79 (inactive)
O=[N+]([O-])c1cc2nc(O)c(O)nc2cc1[N+](=O)[O-] | 103% (inactive) | 0.896 (inactive) | 1.68 | 8310 | 9280 | -0.355 (inactive)
CCCCC#Cc1nc(NC)c2ncn([C@@H]3O[C@H](CO)[C@@H](O)[C@H]3O)c2n1 | 96.8% (inactive) | 0.906 (inactive) | 0.777 | 8810 | 9730 | -0.21 (inactive)
O=C(c1c(O)c2ccc(Cl)cc2[nH]c1=O)C1CC1 | 118% (inactive) | 0.973 (inactive) | 1.04 | 8250 | 8480 | -0.025 (inactive)
CSc1nc(NC2CCCC2)c([N+](=O)[O-])c(NC2CCCC2)n1 | 104% (inactive) | 0.932 (inactive) | 1.24 | 7100 | 7620 | -0.215 (inactive)
CC1(C)C[C@@H]1C(=O)N/C(=C\CCCCSC[C@@H](N)C(=O)O)C(=O)O | 102% (inactive) | 0.976 (inactive) | 1.46 | 9200 | 9420 | -0.005 (inactive)
CC(C)C[C@H](NC(=O)N1CCCCCC1)C(=O)N[C@H](Cc1cn(C)c2ccccc12)C(=O)N[C@H](Cc1ccccn1)C(=O)O | 87.9% (inactive) | 0.819 (inactive) | 0.926 | 7880 | 9620 | 1.25 (inactive)
CS(=O)(=O)c1ccc(Cn2c3c(c4cc(F)cc(F)c42)CCCC3CC(=O)O)cc1 (stereo unspecified) | 110% (inactive) | 0.908 (inactive) | 0.675 | 8590 | 9460 | 0.655 (inactive)
c1ncc(CC2CCNCC2)[nH]1 | 101% (inactive) | 0.95 (inactive) | 0.717 | 8900 | 9370 | 0.095 (inactive)
O=C(Nc1c(-c2cccs2)nc2ccccn12)c1ccc(Cl)cc1 | 108% (inactive) | 0.889 (inactive) | 0.893 | 8490 | 9560 | 1.35 (inactive)
COC(=O)[C@H]1C2C[C@H]3c4[nH]c5ccccc5c4CCN3C[C@H]2CC[C@@H]1O (stereo partly specified) | 106% (inactive) | 0.968 (inactive) | 0.826 | 8540 | 8820 | -0.115 (inactive)
CN1CCN(C(=O)c2nc3ccc(Cl)cc3[nH]2)CC1 | 102% (inactive) | 0.91 (inactive) | 1.56 | 8900 | 9780 | 0.84 (inactive)
NC(C(=O)O)c1ccc(C(=O)O)c(O)c1 (stereo unspecified) | 93.9% (inactive) | 0.966 (inactive) | 1.12 | 9030 | 9350 | -0.31 (inactive)
Cn1cnnc1Sc1c([N+](=O)[O-])ncn1C | 103% (inactive) | 0.949 (inactive) | 1.89 | 8370 | 8820 | -0.12 (inactive)
O=[N+]([O-])c1cccc2c[nH]nc12 | 110% (inactive) | 0.915 (inactive) | 0.873 | 7800 | 8520 | -0.1 (inactive)
Cc1ccc(S(=O)(=O)NCc2ccccc2)cc1 | 121% (inactive) | 0.861 (inactive) | 0.767 | 8330 | 9670 | -0.21 (inactive)
O=C1c2ccccc2C(Cc2ccncc2)(Cc2ccncc2)c2ccccc21 | 107% (inactive) | 0.992 (inactive) | 1.04 | 7700 | 7770 | -0.13 (inactive)
CS/C(N)=C(C#N)/C(C#N)=C(\N)SC | 109% (inactive) | 0.85 (inactive) | 1.19 | 8330 | 9800 | -0.595 (inactive)
CCCCCCCCCCCCCCCC(=O)C(F)(F)F | 108% (inactive) | 1.01 (inactive) and 0.961 (inactive) | 0.782 and 1.06 | 5680 and 8900 | 5630 and 9260 | -0.105 (inactive)
CCCCN1CCC(CCC(=O)c2cc(Cl)c(N)cc2OC)CC1 | 95.7% (inactive) | 0.973 (inactive) | 1.12 | 8560 | 8800 | -0.48 (inactive)
